Results from PubChem BioAssay (NCI).
About 83,000 compounds went through this panel and 20% of them were active in at least one assay; those are over-represented in the sample as a whole.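 Step 1: grow cells in 96-well plates. Step 2: add test compound at a single concentration. Step 3: incubate 48 h. Step 4: record percent growth.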 Unmarked numbers belong to inactive results. Active and inactive are the calls of the source. Rule for the calls: active = growth percent below 10; inactive = the rest.

What was measured:
Assay in all cases: NCI-60 one-dose screen, 48 h (100 = growth as untreated, 0 = no growth, -100 = all killed)
Details in all cases: 10 µM unless noted
[1] = test system: SK-MEL-2 melanoma
[2] = test system: EKVX NSCLC
[3] = test system: SN12C renal
[4] = test system: UO-31 renal
[5] = test system: TK-10 renal
[6] = test system: ACHN renal
[7] = test system: CAKI-1 renal
[8] = test system: A498 renal
[9] = test system: CCRF-CEM leukemia
[10] = test system: MOLT-4 leukemia

Cc1cc(NS(=O)(=O)c2ccccc2)c(OS(=O)(=O)c2ccccc2)cc1C gave a growth [1] of 118%, a growth [2] of 104% and a growth [3] of 94%. For the same compound, the growth [4] was 73.6%, the growth [5] was 119% and the growth [6] was 104%. It also gave a growth [7] of 109%, a growth [8] of 89.2% and a growth [9] of 97.5%. The growth [10] was 88.5%.

In the case of COc1cc(C(=O)/C=C/c2c(-c3ccc(F)cc3)nc3ncccn23)cc(OC)c1OC, the growth [1] is reported as 30.1%, the growth [2] is reported as 52.3% and the growth [3] is reported as 60.8%. It also gave a growth [4] of 35.7%, a growth [5] of 78.2% and a growth [6] of 47%. For the same compound, the growth [7] was 16.2%, the growth [8] was 69.9% and the growth [9] was 18.9%. It also gave a growth [10] of 50.7%.

Work on Oc1ccccc1-c1nc2ccccn2c1NCCN1CCOCC1 yielded a growth [1] of 106%, a growth [2] of 102% and a growth [3] of 97.1%. The growth [4] was 89.9%, the growth [5] was 94.8% and the growth [6] was 95.3%. For the same compound, the growth [7] was 86.9%, the growth [8] was 89.5% and the growth [9] was 94.3%. For the same compound, the growth [10] was 97.5%.

CCCCS(=O)(=O)Oc1ccc(-c2nc(C)c(C(=O)OCC)s2)cc1C=O gave a growth [1] of 97.2%, a growth [2] of 92.1% and a growth [3] of 57.1%. It also gave a growth [4] of 57.7%, a growth [5] of 68.8% and a growth [6] of 62.7%. For the same compound, the growth [7] was 63.7%, the growth [8] was 77.5% and the growth [9] was 15.3%. The growth [10] was 32.1%.

Compound COc1ccc(/C(C)=C(\c2ccc(Cl)cc2)c2ccc(OCCN3CCCCCC3)cc2)cc1F has a growth [1] of 74.5%, a growth [2] of 57.7% and a growth [3] of 57.4%. For the same compound, the growth [4] was 32.4%, the growth [5] was 81.7% and the growth [6] was 64.5%. It also gave a growth [7] of 22.6%, a growth [8] of 77.6% and a growth [9] of 36.2%. For the same compound, the growth [10] was 26.6%.

With Cn1cc(-c2ccc3ncc(-c4ccc(CC(=O)Nc5cc(C(C)(C)C)nn5C)cc4)cc3c2)cn1 the growth [1] was -9.17% [30 µM] (active), the growth [2] was 27.1% [30 µM] and the growth [3] was 16.6% [30 µM]. The growth [4] was 7.45% [30 µM] (active), the growth [5] was 40.6% [30 µM] and the growth [6] was 8.71% [30 µM] (active). For the same compound, the growth [7] was 5.68% [30 µM] (active), the growth [8] was 11.4% [30 µM] and the growth [9] was -15.4% [30 µM] (active). The growth [10] was -22.1% [30 µM] (active).

Cc1cccc(-c2cc(O)c(C(=O)N3CCOCC3)s2)c1 showed a growth [1] of 28.5%, a growth [2] of 58.6% and a growth [3] of 49.1%. The growth [4] was 58.3%, the growth [5] was 61.7% and the growth [6] was 60.6%. For the same compound, the growth [7] was 47.5%, the growth [8] was 26.7% and the growth [9] was 35.5%. For the same compound, the growth [10] was 21.6%.

Compound C=C1C(=O)O[C@H]2[C@H]1CC/C(Cn1cc(CNCCc3c[nH]c4ccccc34)nn1)=C\CC[C@@]1(C)O[C@@H]21 has a growth [1] of 61.4%, a growth [2] of 97.2% and a growth [3] of 95%. The growth [4] was 80.7%, the growth [5] was 94.9% and the growth [6] was 87.4%. For the same compound, the growth [7] was 91.3%, the growth [8] was 103% and the growth [9] was 16.4%. It also gave a growth [10] of 77.6%.

CC(C)OC(=O)OCOP(=O)(OCOC(=O)OC(C)C)C1CCCN(O)C1=O (centres undefined) was tested, and the growth [1] was 28.5%, the growth [2] was 47.8% and the growth [3] was 5.75% (active). For the same compound, the growth [4] was 9.98% (active), the growth [5] was 2.39% (active) and the growth [6] was 26.9%. For the same compound, the growth [7] was 25.1%, the growth [8] was 1.16% (active) and the growth [9] was 10%. For the same compound, the growth [10] was 22.5%.

In the case of CC(=O)Nc1ccc(C(=O)/C=C/c2ccccc2)cc1, the growth [1] is reported as 78.2%, the growth [2] is reported as 95.2% and the growth [3] is reported as 77.2%. It also gave a growth [4] of 51.8%, a growth [5] of 82.1% and a growth [6] of 94.6%. The growth [7] was 88.2%, the growth [8] was 74% and the growth [9] was 95.1%. For the same compound, the growth [10] was 81.6%.

CN1CCN(C2=C(Cl)C(=O)c3ccccc3C2=O)CC1 showed a growth [1] of 45.8%, a growth [2] of 89.3% and a growth [3] of 79.1%. The growth [4] was 75.4%, the growth [5] was 93.5% and the growth [6] was 82.9%. It also gave a growth [7] of 77%, a growth [8] of 88.6% and a growth [9] of 75.5%. The growth [10] was 79.7%.

Work on CN1CCC(=C2c3ccccc3C=Cc3ccccc32)CC1 yielded a growth [1] of 105%, a growth [2] of 91.9% and a growth [3] of 79.1%. It also gave a growth [4] of 67%, a growth [5] of 112% and a growth [6] of 84.4%. It also gave a growth [7] of 95.5%, a growth [8] of 99.2% and a growth [10] of 72.6%.

In the case of O=C(O)c1ccccc1C(=O)Nc1ccc(Cl)cc1, the growth [1] is reported as 102%, the growth [2] is reported as 96.2% and the growth [3] is reported as 102%. The growth [4] was 84.6%, the growth [5] was 93.3% and the growth [6] was 94.9%. For the same compound, the growth [7] was 74.1%, the growth [8] was 108% and the growth [9] was 110%. It also gave a growth [10] of 71.2%.

With Cc1cc(Cc2cc(C)cc(C(C)(C)C)c2O)c(O)c(C(C)(C)C)c1 the growth [1] was 68.8%, the growth [2] was 26.5% and the growth [3] was 28.1%. It also gave a growth [4] of 43%, a growth [5] of 52.8% and a growth [6] of 34.3%. The growth [7] was 31%, the growth [8] was 90.2% and the growth [9] was 28.5%. It also gave a growth [10] of 29.1%.

With CS(=O)(=O)c1ccc(-c2[nH]c3ccc(F)cc3c2/C=N/NC(N)=S)cc1 the growth [1] was 27.4%, the growth [2] was 31.8% and the growth [3] was 21%. It also gave a growth [4] of 40.2%, a growth [5] of 37.8% and a growth [6] of 25.2%. The growth [7] was 39.4%, the growth [8] was 17% and the growth [9] was 2.97% (active). The growth [10] was 11.7%.

COc1ccc(/C=C2\COc3ccc(O)cc3C2=O)c(OC)c1 was tested, and the growth [1] was 55.9%, the growth [2] was 70.5% and the growth [3] was 52.7%. The growth [4] was 74.9%, the growth [5] was 91.9% and the growth [6] was 85.2%. The growth [7] was 59.3%, the growth [8] was 92.4% and the growth [9] was 4.96% (active). The growth [10] was 36.8%.

For CC(C)(O)c1cccc(F)c1, the growth [1] was 124%, the growth [2] was 92% and the growth [3] was 94.7%. The growth [4] was 88.7%, the growth [5] was 109% and the growth [6] was 99.1%. For the same compound, the growth [7] was 101%, the growth [8] was 97% and the growth [9] was -41.6% (active). For the same compound, the growth [10] was 107%.

Work on CCCCNC(=O)c1cc(NCc2cc(O)ccc2O)ccc1O yielded a growth [1] of 93.6%, a growth [2] of 95% and a growth [3] of 89.7%. For the same compound, the growth [4] was 57%, the growth [5] was 101% and the growth [6] was 89.4%. The growth [7] was 87.3%, the growth [8] was 88.9% and the growth [9] was 8.3% (active). The growth [10] was 61.5%.

Cc1nc(Nc2ccc(NC(=S)Nc3ccccc3)cc2)c2ccccc2n1 gave a growth [1] of 111%, a growth [2] of 95.6% and a growth [3] of 101%. The growth [4] was 85.7%, the growth [5] was 131% and the growth [6] was 102%. The growth [7] was 91.3%, the growth [8] was 100% and the growth [9] was 93.1%. For the same compound, the growth [10] was 85.6%.

For Cn1nnnc1-c1ccc(N)cc1, the growth [1] was 89%, the growth [2] was 93.8% and the growth [3] was 110%. It also gave a growth [4] of 79%, a growth [5] of 97.3% and a growth [6] of 98.7%. It also gave a growth [7] of 93.2%, a growth [8] of 108% and a growth [9] of 100%. For the same compound, the growth [10] was 92.5%.

In the case of Cc1nc(Nc2cccc(NC(=O)Nc3ccc(Cl)cc3)c2)c2ccccc2n1, the growth [1] is reported as 107%, the growth [2] is reported as 87.2% and the growth [3] is reported as 92.9%. It also gave a growth [4] of 88.2%, a growth [5] of 104% and a growth [6] of 105%. The growth [7] was 80.4%, the growth [8] was 81.8% and the growth [9] was 82.9%. The growth [10] was 76.7%.

CCN(CC)CCCNC(=O)c1ccc(N)cc1O was tested, and the growth [1] was 100%, the growth [2] was 103% and the growth [3] was 101%. It also gave a growth [4] of 69.7%, a growth [5] of 106% and a growth [6] of 98.3%. The growth [7] was 106%, the growth [8] was 56.2% and the growth [9] was -32.8% (active). For the same compound, the growth [10] was 91%.

With CC[C@@H](C[C@H](CCO)c1ccccc1)c1cc2ccccc2o1 the growth [1] was 81.3%, the growth [2] was 103% and the growth [3] was 95.8%. For the same compound, the growth [4] was 88.8%, the growth [5] was 98.8% and the growth [6] was 99.1%. It also gave a growth [7] of 77.4%, a growth [8] of 104% and a growth [9] of 90.7%. The growth [10] was 79.9%.

Compound Cc1c(C(=O)O)nnn1-c1nccs1 has a growth [1] of 94.1%, a growth [2] of 92.9% and a growth [3] of 101%. It also gave a growth [4] of 91%, a growth [5] of 101% and a growth [6] of 99.9%. It also gave a growth [7] of 94.3%, a growth [8] of 86.4% and a growth [9] of 93.3%. It also gave a growth [10] of 103%.

CC(C)n1nc(C#Cc2cccc3cc(-c4cccc(C(F)(F)F)c4)ncc23)c2c(N)ncnc21 was tested, and the growth [1] was 42.8%, the growth [2] was 93.6% and the growth [3] was 86.1%. It also gave a growth [4] of 82%, a growth [5] of 85.1% and a growth [6] of 68.7%. The growth [7] was 86.8%, the growth [8] was 83.5% and the growth [9] was 39.5%. It also gave a growth [10] of 43.2%.

In the case of COc1cc(/C=C/C(=O)c2cccc(-n3cc(-c4ccccc4)[nH]c3=O)c2)cc(OC)c1OC, the growth [1] is reported as -64.5% (active), the growth [2] is reported as 17% and the growth [3] is reported as 10.4%. The growth [4] was -45.2% (active), the growth [5] was -5.4% (active) and the growth [6] was -64.9% (active). The growth [7] was 12.2%, the growth [8] was 33.2% and the growth [9] was 3.61% (active). For the same compound, the growth [10] was -12.6% (active).

Compound O=C(O)C1C[C@](O)(c2ccc(F)cc2)[C@@H](c2ccc(F)cc2)O1 (some centres undefined) has a growth [1] of 102%, a growth [2] of 105% and a growth [3] of 116%. For the same compound, the growth [4] was 78.5%, the growth [5] was 108% and the growth [6] was 116%. The growth [7] was 40.5%, the growth [8] was 156% and the growth [9] was 82.4%. For the same compound, the growth [10] was 97.2%.
